PubChem BioAssay (NCI)
The panel holds about 83,000 compounds, 20% with a hit somewhere; the sample as a whole holds those more often.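 Single-concentration screen, 48 h exposure, 96-well plates. Endpoint: percent growth. Below 10 = active.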 The source made the active and inactive calls.

These compounds were tested on HL-60(TB) leukemia (assay: NCI-60 one-dose screen, 48 h (100 = growth as untreated, 0 = no growth, -100 = all killed)). Settings: 10 µM unless noted.

SMILES | growth
COc1ccc(-c2cc(C(=O)Nc3ccc(C)cc3)nc3[nH]c(=O)sc23)cc1 | 51.8% (inactive)
CNCCCn1c2c(c3ccc(Cl)cc3c1=O)C(=O)c1cc(OC)cnc1-2 | -26.3% (active)
Cn1ccnc1C(=O)/C=C/c1ccc(CC(=O)Nc2cc(F)c(F)c(F)c2)cc1 | -31.2% (active)
